According to PubChem BioAssay (Tox21):
Records with an inconclusive call do not appear. The source made the active and inactive calls. Calls follow the shape of the dose curve; as a rule, active = well fitted cell-killing curve with a large enough effect in the repeat runs; inconclusive = weak or mixed curves, or effect the other way; inactive = no such curve, though single readings can be large or run the other way.

Experiment: qHTS assay for small molecule activators of the heat shock response signaling pathway - cell viability counter screen (AID 743209); also: nearly all actives have a fitted effect of over 50% in size
Settings: HSE-bla HeLa viability, CellTiter-Glo luminescence, 5 h; series mostly up to 62.6 µM; activity change, negative = cytotoxicity: at the top concentration
Text: U.S. Tox21 Program National Center for Advancing Translational Sciences [NCATS] NIH Chemical Genomics Center [NCGC] U.S. Environmental Protection Agency [EPA] National Institutes of Environmental Health Sciences [NIEHS] National Toxicology Program [NTP] U.S. Food and Drug Administration [FDA] Tox21 Assay Overview: Various chemicals, environmental and physiological stress conditions may lead to the activation of heat shock response/ unfolded protein response (HSR/UPR). There are three heat shock transcription factors (HSFs) (HSF-1, -2, and -4) mediating transcriptional regulation of the human HSR. To identify the compounds that activate HSR signaling, HSE-bla HeLa cell line (Invitrogen, Carlsbad, CA, USA) containing a beta-lactamase reporter gene under the control of the heat shock response elements was used to screen Tox21 10K compound library. The cytotoxicity of the Tox21 compound library against the HSE-bla HeLa cell line was tested in parallel by measuring the cell viability using CellTiter-Glo assay (Promega, Madison, WI) in the same wells.
Tox21 Assay Protocol Summary: The CellSensor HSE-bla HeLa cells (Invitrogen, Carlsbad, CA, USA) were dispensed at 1500 cells/6uL/well into 1536-well black wall/clear bottom plates using a Multidrop combi (Thermo Fisher Scientific, Waltham, MA) dispenser. After the assay plates were incubated at 37 C and 5% CO2 overnight, 23 nL of compounds dissolved in DMSO, positive controls or DMSO only was transferred to the assay plate by a Pintool station (Kalypsys, San Diego, CA). The plates were incubated at 37 C for 5 h. After 1 uL of LiveBLAzerTM B/G FRET substrate was added using a Flying Reagent Dispenser (FRD, Beckman Coulter, Indianapolis, IN, USA), the plates were incubated at room temperature for 2.5 h, and fluorescence intensity was measured by an Envision plate reader (PerkinElmer, Shelton, CT). For cell viability readout that measures cytotoxicity, 3 ul/well of CellTiter-Glo reagent was added into the assay plates using a FRD. After 30 min incubation at room temperature, the luminescence intensity in the plates was measured using a ViewLux (PerkinElmer) plate reader.
% is scaled to controls: 0 for no effect and ±100 for the full control effect; potency is read from the fitted curve at half-maximal effect.

| Compound | activity change, negative = cytotoxicity | Potency |
| --- | --- | --- |
| O=C(N[C@H](CO)[C@H](O)c1ccc([N+](=O)[O-])cc1)C(Cl)Cl | -23.7% [at 81.1 µM] (inactive) | – |
| CCCCCCCCCC[N+](C)(CCCCCCCCCC)CCC[Si](OC)(OC)OC | – | 13.8 µM (active) |
| N#Cc1nc(Cl)c(Cl)c(Cl)c1Cl | – | 2.19 µM (active) |
| C[C@H]1O[C@@H](O[C@H]2CC[C@@]3(C)[C@H](CC[C@@H]4[C@@H]3C[C@@H](O)[C@]3(C)[C@@H](C5=CC(=O)OC5)CC[C@]43O)C2)C[C@H](O)[C@@H]1O[C@H]1C[C@H](O)[C@H](O[C@H]2C[C@H](O)[C@H](O[C@@H]3O[C@H](CO)[C@@H](O)[C@H](O)[C@H]3O)[C@@H](C)O2)[C@@H](C)O1 | – | 1.06 µM (active) |
| C=C1C(CCl)(CCl)C2(Cl)C(Cl)C(Cl)C1(Cl)C2(Cl)Cl (stereo not drawn) | – | 54.3 µM (active) |
| CCCCCCCCCCCCCCCCCCNC(=O)OC1CCN(C(=O)OC[C@H](COC(=O)N(Cc2cccc[n+]2CC)C(=O)c2ccccc2OC)OC)CC1 | – | 23.7 µM (active) |
| CN(C)CCOc1ccc(/C(=C(/CCCl)c2ccccc2)c2ccccc2)cc1 | – | 28.9 µM (active) |
| CCCCCN=C(N)N/N=C/c1c[nH]c2ccc(OC)cc12 | – | 29.8 µM (active) |
| CC(O)(c1ccc(Cl)cc1)c1ccc(Cl)cc1 | -9.3% (inactive) | – |
| CC1=C(/C=C/C(C)=C/C=C/C(C)=C\C(=O)O)C(C)(C)CCC1 | – | 55.1 µM (active) |
| Oc1ccc(Cl)cc1C1CCCC1 | -0.152% (inactive) | – |
| CN[C@H]1CC[C@@H](c2ccc(Cl)c(Cl)c2)c2ccc(S(N)(=O)=O)cc21 | -13.7% (inactive) | – |
| S=C1NC=NC2N=CNC12 (stereo not drawn) | -11.2% (inactive) | – |
| CCCOC(=O)c1ccc(O)cc1 | -23% [at 81.1 µM] (inactive) | – |
| COc1c(Br)cc(Br)c(C)c1Br | -12.3% (inactive) | – |
| O=[N+]([O-])c1ccc(O)c2ncccc12 | 7.39% (inactive) | – |
| Cc1ccc(Cl)c(N)c1Cl | -4.84% (inactive) | – |
| O=C(CCN1CCC(c2ccccc2)C1)c1ccc2c(c1)OCCO2 (stereo not drawn) | – | 13.3 µM (active) |
| CCCCCCCCCCCCCCCCC(C(=O)O)C(O)(CC(=O)O)C(=O)O (stereo not drawn) | – | 29.8 µM (active) |

| Compound | activity change, negative = cytotoxicity | Potency |
| --- | --- | --- |
| CN(C[C@@H](CC[N+]12CCC(C3CCCCC3)(CC1)CC2)c1ccc(Cl)c(Cl)c1)C(=O)c1cc(C(F)(F)F)cc(C(F)(F)F)c1 | – | 24.5 µM (active) |
| O=C1CCC/C=C\CCCCCCCCCC1 | -23.2% (inactive) | – |
| Clc1nc(C(Cl)(Cl)Cl)c(Cl)c(Cl)c1Cl | – | 17.4 µM (active) |
| CN1CCN(CCCN2c3ccccc3Sc3ccc(Cl)cc32)CC1 | -33.2% (inactive) | – |
| C=CCc1cc(S(=O)(=O)c2ccc(O)c(CC=C)c2)ccc1O | -21.5% (inactive) | – |
| c1ccc2occc2c1 | -25.4% (inactive) | – |
| CCSCC | -26.8% [at 81.1 µM] (inactive) | – |
| CN1CCN(c2ccccc2/C=C2\SCCN(c3ccc(Cl)c(Cl)c3)C2=O)CC1 | – | 54.9 µM (active) |
| CCC(C)(C)c1ccc(CC(C)CN2C[C@@H](C)O[C@@H](C)C2)cc1 (stereo partly drawn) | -4.63% (inactive) | – |
| Cc1cc(F)ccc1-c1cc(N2CC[C@@H](O)[C@H]2CO)ncc1N(C)C(=O)C(C)(C)c1cc(C(F)(F)F)cc(C(F)(F)F)c1 | – | 19.2 µM (active) |
| Cc1ccc2nc(-c3ccc(N)cc3)sc2c1S(=O)(=O)O | -6.86% (inactive) | – |
| O=C(CCCCCCCCc1cccnc1)N1CCC(C=C(c2ccccc2)c2ccccc2)CC1 | -16.6% (inactive) | – |
| SC1CCCCC1 | -29.7% [at 81.1 µM] (inactive) | – |
| Cc1cc(Br)ccc1NC(=O)CCl | – | 12.3 µM (active) |
| CN1CCN(CCCN2c3ccccc3Sc3ccc(C(F)(F)F)cc32)CC1 | – | 29.8 µM (active) |
| CN(C/C=C/c1ccccc1)Cc1cccc2ccccc12 | -26.7% (inactive) | – |
| CC(Cc1ccc(O)c(O)c1)C(C)Cc1ccc(O)c(O)c1 (stereo not drawn) | -17.7% (inactive) | – |
| CCOc1ccc([N+](=O)[O-])cc1 | – | 44.3 µM (active) |
| CCCCCCCCCCCCN1CCCC1=O | – | 21.9 µM (active) |
